PubChem BioAssay (Tox21)
Inconclusive results are not listed. Unmarked numbers belong to inactive results. The call rests on the fitted dose curve.

Assay: qHTS assay for small molecule agonists of the antioxidant response element (ARE) signaling pathway - cell viability counter screen (AID 743203); further: nearly all actives have a fitted effect of over 55% in size
Conditions: ARE-bla HepG2 viability, CellTiter-Glo luminescence, 16 h; series mostly up to 73.3 µM; viability change, negative = cytotoxic: at the top concentration
Description: National Center for Advancing Translational Sciences [NCATS]
NIH Chemical Genomics Center [NCGC]
U.S. Environmental Protection Agency [EPA]
National Institutes of Environmental Health Sciences [NIEHS]
National Toxicology Program [NTP]
U.S. Food and Drug Administration [FDA]
Oxidative stress has been implicated in the pathogenesis of a variety of diseases ranging from cancer to neurodegeneration. The antioxidant response element (ARE) signaling pathway plays an important role in the amelioration of oxidative stress. The CellSensor ARE-bla HepG2 cell line (Invitrogen) can be used for analyzing the Nrf2/antioxidant response signaling pathway. Nrf2 (NF-E2-related factor 2) and Nrf1 are transcription factors that bind to AREs and activate these genes. The CellSensor ARE-bla Hep G2 cell line contains a beta-lactamase reporter gene under control of the Antioxidant Response Element (ARE) stably integrated into HepG2 cells. The activation of the report gene under culture conditions can be detected by fluorescence intensity. This cell line has been used to screen the Tox21 10K compound library to identify agonists that induce oxidative stress. The cytotoxicity of the Tox21 compound library against the ARE-bla cell line was tested in parallel by measuring the cell viability using CellTiter-Glo assay (Promega, Madison, WI) in the same wells.
Tox21 Assay Protocol Summary:
ARE-bla HepG2 cells were dispensed at 2,000 cells/5 ul/well in 1536-well white wall/solid bottom plates using a Multidrop Combi (ThermoFisher Scientific, Waltham, MA) dispenser. After the assay plates were incubated at 37C/5% CO2 for 5 hrs, 23 nL of compounds dissolved in DMSO, positive controls or DMSO only was transferred to the assay plate by a pintool work station (Kalypsys, San Diego, CA). The plates were incubated at 37C/5% CO2 for 16 hrs, followed by addition of 4 ul/well of CellTiter-Glo reagent into the assay plates using a Flying Reagent Dispenser (Aurora Discovery, San Diego, CA). After 30 min incubation at room temperature, the luminescence intensity in the assay plates was measured using a ViewLux (PerkinElmer, Shelton, CT) plate reader.
On the % scale 0 is the no-effect control and ±100 the full control effect.

Compared with `Nc1ccc([N+](=O)[O-])c(N)c1`, `Nc1ccc(S(=O)(=O)Nc2ccc(Cl)nn2)cc1` is lower in “viability change, negative = cytotoxic” value: 1.66% for the first, 1.62% for the second.

First: Cc1c(I)c(=O)n(-c2ccccc2)n1C
Second: Cc1cccc(C)c1NC(=O)c1ccccc1C(=O)O
The “viability change, negative = cytotoxic” value of the first is lower: 9.07% for the first, 14.4% for the second.

Going from `CCCCOC(=O)c1ccccc1` to `CCOC(=O)c1ccc(OC(=O)CCCCCN=C(N)N)cc1`, the “viability change, negative = cytotoxic” value falls from -0.392% to -17.1%.

First: CCN(C)C(=O)Oc1cccc([C@H](C)N(C)C)c1
Second: CCOc1cc(NC(C)=O)ccc1C(=O)OC
The “viability change, negative = cytotoxic” value of the first is higher: 11.3% for the first, 7.36% for the second.

First: CC(=O)CCCCn1c(=O)c2c(ncn2C)n(C)c1=O
Second: CCOC(=O)c1ncn2c1CN(C)C(=O)c1cc(F)ccc1-2
The “viability change, negative = cytotoxic” value of the first is lower: 1.11% for the first, 1.67% for the second.

Compared with `CC(C)CCCC(C)(C)O`, `CC(C)OC(=O)CCCCC(=O)OC(C)C` is lower in “viability change, negative = cytotoxic” value: 1.08% for the first, -2.76% for the second.

Compared with `CCCCNC1CC(C)(C)NC(C)(C)C1`, `CCCCCCCCC1CCC(=O)O1` (stereo not given) is lower in “viability change, negative = cytotoxic” value: 15.3% for the first, 11.5% for the second.

Compared with `CNS(=O)(=O)CCc1ccc2[nH]cc(C3CCN(C)CC3)c2c1`, `O=C1c2cccc3c2[C@H](CCC3)CN1[C@@H]1CN2CCC1CC2` is lower in “viability change, negative = cytotoxic” value: -3.03% for the first, -5.24% for the second.

Compared with `CCOCCOCCOCC`, `CCCCC(CC)COCCO` (stereo not given) is lower in “viability change, negative = cytotoxic” value: 6.08% for the first, 2.57% for the second.

First: CCN1CCc2nc(N)oc2CC1
Second: NCCN1CCOCC1
The “viability change, negative = cytotoxic” value of the first is higher: 0.395% for the first, -4.15% for the second.

First: Nc1nnc(-c2cccc(Cl)c2Cl)c(N)n1
Second: Cc1cccc2nccnc12
The “viability change, negative = cytotoxic” value of the first is higher: 9.82% for the first, -20.2% for the second.

Compared with `O=C1CC(c2ccc(Cl)cc2)CC(=O)N1`, `CC(C(=O)O)c1ccc2c(c1)CC(=O)c1ccccc1S2` (stereo not given) is lower in “viability change, negative = cytotoxic” value: 12.6% for the first, 0.267% for the second.

Compared with `CCCCOCCOC(=O)COc1nc(Cl)c(Cl)cc1Cl`, `CCCCCCOC(=O)CC` is higher in “viability change, negative = cytotoxic” value: 3.82% for the first, 8.26% for the second.

First: CC(=O)Nc1ccc(S(=O)(=O)Nc2ccc([N+](=O)[O-])cc2)cc1
Second: c1ccc2c(c1)ccc1c3ccccc3ccc21
The “viability change, negative = cytotoxic” value of the first is lower: -4.15% for the first, -2.6% for the second.

First: CCCC/C=C/C=C\C=O
Second: C=C(C)C(=O)OCCN(CC)CC
The “viability change, negative = cytotoxic” value of the first is lower: 4.72% for the first, 9.65% for the second.

Going from `CC(C)(C)c1cc(CCC(=O)NN)cc(C(C)(C)C)c1O` to `C=C(C)C(=O)OCC(C)(C)COC(=O)C(=C)C`, the “viability change, negative = cytotoxic” value falls from -8.01% to -13%.

Going from `COCCc1ccc(OCC2CO2)cc1` (stereo not given) to `CC(C)N(c1ccccc1)C(C)C`, the “viability change, negative = cytotoxic” value rises from -0.535% to 8.48%.

In the case of `CC(C)C[C@H](NC(=O)CNC(=O)[C@H](Cc1ccc(O)cc1)NC(=O)[C@H](CO)NC(=O)[C@H](Cc1c[nH]c2ccccc12)NC(=O)[C@H](Cc1cnc[nH]1)NC(=O)[C@@H]1CCC(=O)N1)C(=O)N[C@@H](CCCN=C(N)N)C(=O)N1CCC[C@H]1C(=O)NCC(N)=O` (stereo in doubt), the “viability change, negative = cytotoxic” value was 0.207%.

Going from `CCCCCCCCC(=O)Cl` to `BrCCCCCBr`, the “viability change, negative = cytotoxic” value rises from -9.53% [at 94.8 µM] to -7.04% [at 94.8 µM].

In the case of `O=C1c2ccccc2C(=O)c2cc(S(=O)(=O)O)ccc21`, the “viability change, negative = cytotoxic” value was -4.8% [at 94.8 µM].

With `Cc1nc2n(c(=O)c1CCN1CCC(c3noc4cc(F)ccc34)CC1)CCC[C@H]2O` the “viability change, negative = cytotoxic” value was 9.39% [at 34.3 µM].

Compound `COC(=O)C1CC(=O)C(C(=O)OC)CC1=O` (stereo not given) has a viability change, negative = cytotoxic of -0.839% [at 8.36 µM].
